Compounds without any hit were thinned out: in the full panel of roughly 79,000, 15% have a hit. Activity calls are given as the source filed them. No stated cut-off is given here; in the data, active means growth inhibition above about 70%; inactive means the rest.
Experiments:
[1] = NCI Yeast Anticancer Drug Screen. Data for the rad50 strain (AID 155);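 further: 0% = growth of vehicle-only cultures of the same strain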; conditions: S. cerevisiae rad50 strain growth inhibition; at 50.0 µM; active compounds read high
How it was run: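 DNA repair mutant yeast, compound exposure, growth read-out; inhibition is taken relative to vehicle.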

[2] = NCI Yeast Anticancer Drug Screen. Data for the mec2-1 strain (AID 157); conditions: S. cerevisiae mec2-1 strain, at 50.0 µM, active compounds read high
How it was run: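 Each compound was tested on mec2-1 yeast, a strain altered in DNA damage repair or cell cycle control. Growth inhibition is reported relative to vehicle.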

[3] = NCI Yeast Anticancer Drug Screen. Data for the sgs1 mgt1 strain (AID 161);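 further: 0% = growth of cultures given vehicle only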; conditions: S. cerevisiae sgs1 mgt1 strain, at 50.0 µM, active compounds read high
How it was run: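 Read-out: growth inhibition vs vehicle controls. Cells: mutant yeast strain deficient in DNA damage repair.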

[4] = NCI Yeast Anticancer Drug Screen. Data for the cln2 rad14 strain (AID 165);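 further: 0% = growth equal to vehicle treated cultures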; conditions: S. cerevisiae cln2 rad14 strain, at 50.0 µM, active compounds read high
How it was run: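 Test compounds were added to cln2 rad14 yeast cultures; inhibition of growth was then determined by comparison with vehicle treatment.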

[5] = NCI Yeast Anticancer Drug Screen. Data for the bub3 strain (AID 167); conditions: S. cerevisiae bub3 mutant strain, at 50.0 µM, active compounds read high
How it was run: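 In this screen, a yeast mutant lacking normal mitotic checkpoint function is challenged with compound. Relative growth versus vehicle gives the inhibition value.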

[6] = NCI Yeast Anticancer Drug Screen. Data for the mlh1 rad18 strain (AID 175); conditions: S. cerevisiae mlh1 rad18 strain growth inhibition; at 50.0 µM; active compounds read high
How it was run: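 Inhibition values reflect reduced growth of mutant yeast versus vehicle-treated controls following compound exposure; the mutations affect DNA damage repair.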

Measured: growth inhibition

COc1cc(NC(C)=O)c2nccnc2c1
inactive: [1] -16.4% | [2] -21.6% | [3] 0.1% | [4] -20.6% | [5] -0.95% | [6] -14.2%

CC(=O)OCC(C)(C)C(OC(C)=O)C(C)C (stereo not given)
inactive: [1] 16.1% | [2] 0.75% | [3] 13.8% | [4] -46.8% | [5] -0.5% | [6] 11.2%

COc1ccc(/C(Nc2ccccc2)=C(\CCl)c2ccccc2)cc1OC
inactive: [1] 6.5% | [2] 7.75% | [3] 34.5% | [4] 5.1% | [5] 44.4% | [6] 9.25%

COc1cc(C(=O)Nc2c3ccccc3nc3ccccc23)cc(OC)c1OC
inactive: [1] -19.9% | [2] -4.55% | [3] 7.8% | [4] -23.6% | [5] -3.3% | [6] -14.6%

CCOC(=O)/C=C/C(=O)N(C)c1ccccc1
inactive: [1] -12.2% | [2] -7.15% | [3] -5.3% | [4] -0.5% | [5] -12.7% | [6] -18.6%

O=C(NC(Cc1ccccc1)C(=O)O)c1ccccc1 (stereo not given)
inactive: [1] 4% | [2] 4.9% | [3] 24.1% | [4] -1.6% | [5] 6.7% | [6] 1.55%

CC(=O)Oc1ccc(-c2c3ccccc3cc3c2ccc2ccccc23)cc1
inactive: [1] 1.75% | [2] -10.4% | [3] -9.85% | [4] -5.05% | [5] -2.7% | [6] -28.3%

S=c1nc(-c2cccnc2)[nH][nH]1
inactive: [1] 1.6% | [2] 0.5% | [3] 0.7% | [4] 0.8% | [5] 1.55% | [6] 3.85%

CN(CCO)c1cnn(CCO)c(=O)c1Cl
inactive: [1] -14.9% | [2] -8.25% | [3] -17.6% | [4] -6.15% | [5] 8.2% | [6] -7.45%

CC(=O)OC1CCCN(C)C1 (stereo not given)
inactive: [1] -3.2% | [2] 5.5% | [3] 4.6% | [4] -7.9% | [5] 8.75% | [6] -7.8%

CC(=O)OCCn1c(Cc2ccc(Cl)cc2)nn(C(C)=O)c1=O
inactive: [1] 14.4% | [2] 5.95% | [3] 20.1% | [4] 6.7% | [5] -15.2% | [6] 15.3%

CCOc1ccc(NC(=O)C2=C(C)NC(C)=C(C(=O)Nc3ccc(OCC)cc3)C2c2ccc(O)c(OC)c2)cc1
inactive: [1] -17.4% | [2] 3% | [3] -14.8% | [4] -16.4% | [5] 16% | [6] -8.1%

COc1ccc(/C=N\NC(=O)N/N=C/c2ccc(OC)c(Br)c2)cc1Br
active: [6] 71.7%
inactive: [1] 44.3% | [2] 39.7% | [3] 44.6% | [4] 49.5% | [5] 39.2%

O=[N+]([O-])c1ccc2c(c1)Cc1cc(N(CBr)CBr)ccc1-2
inactive: [1] 6.35% | [2] 5.8% | [3] -1.4% | [4] -21.7% | [5] -7.55% | [6] 18.9%

O=[N+]([O-])c1ccc(SN2CCCCC2CC2CCCCC2)c([N+](=O)[O-])c1 (stereo not given)
inactive: [1] 19.9% | [2] -4.6% | [3] -18.9% | [4] -2.25% | [5] 1.3% | [6] 3.1%

CCN=C(N)CSS(=O)(=O)O
inactive: [1] -1.9% | [2] -28.1% | [3] -32.8% | [4] -4.6% | [5] -22% | [6] -16.7%

O=S(Cc1cnc2ccccc2c1)c1nc2ccccc2nc1-c1cccs1 (stereo not given)
inactive: [1] -10.2% | [2] -28.8% | [3] -20.7% | [4] -11% | [5] -8.4% | [6] -11.7%

CC(C)[O-].CC(C)[O-].O=c1cccccc1[O-].O=c1cccccc1[O-].[Ti+4]
inactive: [1] -13.2% | [2] 0.9% | [3] 14.2% | [4] 10.8% | [5] -1.5% | [6] 22.4%

CCOC(=O)C(CCCCC(CN(CC)CC)(C(=O)OCC)c1ccccc1)(CN(CC)CC)c1ccccc1 (stereo not given)
inactive: [1] 29.4% | [2] -10.2% | [3] 11.7% | [4] 0.65% | [5] 2% | [6] 12.3%

NC(=O)C(CNCc1ccccc1)NCc1ccccc1 (stereo not given)
inactive: [1] -1.5% | [2] 14.2% | [3] 3.1% | [4] -8.5% | [5] 3.6% | [6] -11.4%
